Results as given in PubChem BioAssay AID2685 (National Center for Advancing Translational Sciences (NCATS), 2010).
Hit rate of the full screen: of about 320,000 compounds, about 2,100 (0.66%) were called active. Not shown: some 53% with an inconclusive outcome. The call rests on the fitted dose curve; in most records, active means well fitted inhibition curve with a large enough effect in the signal ratio, with a control signal flat (not every such curve was filed as active); inconclusive means small, poorly fitted or top-dose-only effect, or effect the other way, or a change in a side signal; inactive means flat fitted curve, though single readings scatter; the % refers to the signal ratio. For the sample, actives were picked, then their nearest neighbours and some compounds at random.

test: qHTS Assay for Lipid Storage Modulators in Drosophila S3 Cells; conditions: BODIPY lipid droplet fluorescence, 18-24 h, cells fed with added oleic acid; cell number change: measured here: cell count max response; series mostly up to 46.1 µM;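 on cell number change: cells counted by Cell Tracker Red CMTPX staining in the red channel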; on lipid storage change, negative = inhibition: on the % scale 0 is the no-effect control and ±100 the full control effect
Procedure, shortened: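 Laser-scanning cytometry quantifies lipid droplet accumulation (500–530 nm total intensity; droplet/cell object ratio) in oleic acid-fed (400 uM added) Drosophila S3 cells treated with a concentration series. 20 uM Triacsin C defined 100% inhibition.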
Potency means the concentration at half of the fitted maximal effect.

Row | SMILES | Potency | cell number change | outcome | lipid storage change, negative = inhibition
1 | CCOC(=O)N1CCC(NC(=O)c2ccc(CS(=O)(=O)c3ccccc3C)o2)CC1 | inactive | -13.7% |  | 
2 | COc1cc(OC)c(OC)cc1CN1CCCC(C(=O)N2CCCCC2)C1 (stereo unspecified) | inactive | -0.267% |  | 
3 | CCN1CCN(Cc2c(C)[nH]c3ccc(OC)cc3c2=O)CC1 | inactive | 9.98% |  | 
4 | C1CCC(OCCN2CCN(CCOC3CCCCC3)CC2)CC1 | 25.9 µM (active) | 6% |  | 
5 | Cc1ccc(CSCc2ccc(C(=O)NCCCN3CCOCC3)o2)cc1 | inactive |  |  | 
6 | CCOC(=O)C1=C(C)NC(=O)NC1c1cccc(O)c1 (stereo unspecified) | 20.6 µM (active) | 0.128% |  | 
7 | O=C(NC1CCCC1)C(c1ccc(F)cc1)N(C(=O)c1csnn1)C1CC1 (stereo unspecified) | inactive | -11.5% |  | 
8 | Cc1cccc(Nc2nc(N)nc(CN3CCN(c4ccc(F)cc4)CC3)n2)c1 | inactive | -18.7% |  | 
9 | CCCn1c(-c2cccc(F)c2)nc2c1c(=O)[nH]c(=O)n2Cc1ccccc1 | inactive | 13.3% |  | 
10 | CC1(C)CC(=O)C(CC(=O)NC(=O)NCc2ccccc2)=C(O)C1 | inactive | 9.3% |  | 
11 | CC(=O)NCCc1ccc(S(=O)(=O)N2CCOCC2)cc1 | 18.4 µM (active) | -15.6% |  | 
12 | CNC(=O)C1CC(=O)N(c2ccc(F)c(Cl)c2)C1 (stereo unspecified) | inactive | 9.35% |  | 
13 | CN(C)S(=O)(=O)c1ccc2c(c1)nc(CCC(=O)NCc1ccc(Cl)cc1)n2C |  | -1.78% |  | -6.65% [at 9.22 µM] (inactive)
14 | COc1ccc(Cc2nnc(SCC(=O)Nc3cc(Cl)ccc3C)[nH]c2=O)cc1 | inactive | -4.71% |  | 
15 | CCCOc1cccc(C2/C(=C(\O)c3ccc4c(c3)OCCO4)C(=O)C(=O)N2CCCn2ccnc2)c1 (stereo unspecified) | inactive | -8.73% |  | 
16 | COCCOC(=O)c1c(C)oc2ccc(OC(=O)c3ccc4c(c3)OCO4)cc12 | inactive |  |  | 
17 | Cc1cc(CN2CCCC(N3CCc4ccccc4C3)C2)cc(C)c1O (stereo unspecified) | inactive | -2.22% |  | 
18 | COc1ccccc1NC(=O)COC(=O)/C=C/c1ccc2c(c1)OCO2 | inactive | 18% |  | 
19 | O=C(Cn1c(=O)c2cccn2c2ccccc21)NCCc1ccc(Cl)cc1 | inactive | 23.3% |  | 
20 | Cc1ccc(C)c(N(CC(=O)NC2CCCCC2)C(=O)c2snc(C(N)=O)c2N)c1 | inactive | -26.2% |  | 
21 | OCC[n+]1ccc(/C=C/c2c[nH]c3ccccc23)cc1 | inactive | -1.83% |  | 
22 | Cc1ccc(/C=N/N(C)C2=NS(=O)(=O)c3ccccc32)cc1 | inactive | 17.1% |  | 
23 | CC(C)Cc1nnc(NC(=O)C2=COCCO2)s1 | inactive | -9.23% |  | 
24 | CCN(CC)CCNC(=O)c1ccc(NC(=O)c2ccc(F)cc2F)cc1 | inactive | 0.662% |  | 

Row | SMILES | Potency | cell number change | outcome | lipid storage change, negative = inhibition
25 | Cc1ccc(-c2ccc(S(=O)(=O)NCc3ccco3)cc2)cc1 | inactive | 2.5% |  | 
26 | CC1Cc2ccccc2C(CCc2ccccc2)=N1 (stereo unspecified) | inactive | -1.48% |  | 
27 | CCOc1ccc(-c2ccc(NS(=O)(=O)c3ccc([N+](=O)[O-])cc3)cc2)nn1 | inactive | 0.33% |  | 
28 | COC(=O)c1cc(OC)c(OC)cc1NC(=S)NC(=O)c1ccco1 | 18.4 µM (active) | -15.6% |  | 
29 | CCOC(=O)N1CCN(C(=O)CCCn2c(=S)[nH]c3ccsc3c2=O)CC1 | inactive | -21.6% |  | 
30 | O=C(O)CN1C(=O)SC(Nc2ccccc2)C1=O (stereo unspecified) | inactive | 7.54% |  | 
31 | O=C1Nc2ccc(Cl)cc2C(C#CC2CC2)(C(F)(F)F)O1 (stereo unspecified) | 9.2 µM (active) | -25.6% |  | 
32 | CSS(=O)(=O)c1cccc2cccnc12 | 2.59 µM (active) | -61.8% |  | 
33 | COc1cc(S(=O)(=O)N(C)C)ccc1F | inactive | -10.1% |  | 
34 | Cc1ccc(S(=O)(=O)NNC2=NS(=O)(=O)c3ccccc32)c(C)c1 | inactive | -0.377% |  | 
35 | Cc1ccc(C(=O)N2CCN(Cc3ccccc3)CC2)o1 | inactive | 15.9% |  | 
36 | COc1ccc(CCNC(=O)c2ccc3c(c2)NC(=O)C(C(C)C)N3)cc1OC (stereo unspecified) | inactive | -27% |  | 
37 | Cc1cccc2c1N(CCCOc1ccccc1)C(=O)C2=O | inactive | 4.6% |  | 
38 | Cc1ccc(NC(=O)CSCC(=O)N2CCN(Cc3ccc4c(c3)OCO4)CC2)cc1 | inactive | 21.6% |  | 
39 | C/C(=N\NC(=O)c1ccc(C)cc1)c1c(C)[nH]n(-c2ccccc2)c1=O | 9.2 µM (active) | -9.89% |  | 
40 | Cc1ccc(S(=O)(=O)NC(CC(=O)n2nc(C)cc2C)c2ccccc2)cc1 (stereo unspecified) | inactive |  |  | 
41 | Clc1ccc(C2=CSC3=Nc4cccc5cccc(c45)N23)cc1 | 0.13 µM (active) | -10.2% |  | 
42 | CC(=O)c1cccc(NC(=O)c2cccc(S(=O)(=O)N3CCOCC3)c2)c1 | inactive | 0.952% |  | 
43 | OCCC1CN(Cc2cnc(-c3ccccc3)s2)CCN1Cc1ccccc1 (stereo unspecified) | inactive | -2.24% |  | 
44 | COc1ccc(OC)c(NC(=O)c2cc(-c3ccc(C)cc3O)n[nH]2)c1 | inactive | 2.51% |  | 
45 | O=C(O)c1ccccc1NC(=O)C1CCCO1 (stereo unspecified) | 23.1 µM (active) | -12.3% |  | 
46 | CCOC(=O)C1C(=O)Nc2nc(C)nn2C1c1ccccc1 (stereo unspecified) | inactive |  |  | 
47 | CCC(C)(C)NC(=O)C(c1ccc(OC)cc1)N(C(=O)CCC(=O)Nc1cc(C)on1)C1CC1 (stereo unspecified) | inactive | -1.32% |  | 
48 | CC1CC(C)CN(CCCNC(=O)c2ccc(N3CCCC3=O)cc2)C1 (stereo unspecified) | inactive | -12.7% |  | 

Row | SMILES | Potency | cell number change | outcome | lipid storage change, negative = inhibition
49 | CN(C)c1ccc(/C=N/NC(=O)c2ccnn2C)cc1 | inactive | -10.8% |  | 
50 | Cc1ccc(N=Nc2c(O)[nH]c3ccc(F)cc23)cc1 | 9.2 µM (active) | 2.25% |  | 
51 | Cc1c(C(=O)NCc2ccc(F)cc2)oc2ccc(S(=O)(=O)N3CCOCC3)cc12 | inactive | -3.6% |  | 
52 | CCOC(=O)C1Cc2ccccc2C(=O)O1 (stereo unspecified) | inactive | 3.62% |  | 
53 | O=C(NNC(=O)c1ccc(Br)s1)NC1CCCCC1 | inactive | 8.62% |  | 
54 | O=C(c1ccc(-c2ccccc2)c(F)c1)C1CCCN(CCCn2cccn2)C1 (stereo unspecified) | inactive | 2.71% |  | 
55 | COc1cccc2cc(C(=O)NCc3ccccc3Br)c(=O)oc12 | inactive | 1.66% |  | 
56 | CC(=O)NS(=O)(=O)c1ccc(NC(=O)c2cc3c(=O)n4ccccc4nc3s2)cc1 | inactive | 21.8% |  | 
57 | COc1ccc(S(=O)(=O)NNC(=O)C2COc3ccccc3O2)cc1[N+](=O)[O-] (stereo unspecified) | inactive | 4.36% |  | 
58 | Cc1nnc(NC(=O)c2sc3nc(-c4cccs4)cc(C(F)(F)F)c3c2N)s1 | 9.2 µM (active) | 18.6% |  | 
59 | Cc1cc(C)c(C#N)c(Nc2ccc(F)cc2)n1 | inactive | -10.5% |  | 
60 | CCCc1nc(SCC(=O)N2CCc3ccccc3C2)c2ccccc2n1 | inactive | -13.9% |  | 
61 | Cc1cccc(-n2c(=S)[nH]c3nc4c(cc3c2=O)COC(C)(C)C4)c1 | inactive | 18.9% |  | 
62 | Cc1onc(-c2ccccc2Cl)c1C(=O)NCc1ccc(N2CCCC2=O)cc1 | inactive | -1.75% |  | 
63 | Cc1cc(C)cc(C(=O)Nc2cc3c4c(c2)CC(=O)N4CCC3)c1 |  | -11.8% |  | -15.8% [at 0.0737 µM] (inactive)
64 | COc1ccc(NC(=O)C2C(c3ccccc3)C2(Cl)Cl)cc1 (stereo unspecified) | inactive | 19.2% |  | 
65 | O=C1C2C(C(=O)N1Cc1cccnc1)C1C=CC2C12CC2 (stereo unspecified) | inactive | -2.7% |  | 
66 | COc1ccc(/C=C2\N=C3CCCCCN3C2=O)cc1OC | inactive | -0.0934% |  | 
67 | Cc1cccc(OCC(=O)Nc2ccc3c(c2)nc(CCN2CCCCC2)n3C)c1 | inactive |  |  | 
68 | CCOC(=O)C1(Cc2ccccc2)CCN(Cc2cn[nH]c2-c2ccccc2)CC1 | inactive | 4.32% |  | 
69 | COc1cc2c(cc1NC(=O)c1cccnc1)CCCC2 | inactive | -6.97% |  | 
70 | Cc1ccccc1N=C1N=C(N)c2ccccc21 | inactive | 4.71% |  | 
71 | Cc1cc(Cl)c2oc(C(=O)N(C)CCc3cnn(C)c3)c(C)c2c1 | inactive | -0.298% |  | 
72 | CS(=O)(=O)N1CCN(c2ccccc2NC(=O)c2ccc([N+](=O)[O-])o2)CC1 | inactive | -11.1% |  | 

Row | SMILES | Potency | cell number change | outcome | lipid storage change, negative = inhibition
73 | O=C(CNc1cccc(S(=O)(=O)N2CCCCCC2)c1)Nc1cccc([N+](=O)[O-])c1 | 20.6 µM (active) | 20.3% |  | 
74 | O=C(CNc1cccc2ccccc12)N/N=C/c1ccc([N+](=O)[O-])o1 | 16.4 µM (active) | -25.8% |  | 
75 | COc1ccc(CNC(=O)C2CCCN(S(=O)(=O)c3cnc[nH]3)C2)cc1 (stereo unspecified) | 8.2 µM (active) | -8.84% |  | 
76 | CC(C)C(NC(=O)COc1ccccc1)C(=O)O (stereo unspecified) | 32.6 µM (active) | -18.5% |  | 
77 | COc1ccc(NC(=O)Nc2ccc(C(=O)N3CCOCC3)cc2)cc1OC | inactive | -17.3% |  | 
78 | COc1ccc(C(c2nnnn2C(C)(C)C)N2CCN(C(=O)c3ccco3)CC2)cc1 (stereo unspecified) | inactive | 15.4% |  | 
79 | O=C(CCn1nnc2ccccc21)OCC(=O)c1ccc([N+](=O)[O-])cc1 | 0.731 µM (active) | 5.65% |  | 
80 | COc1ccccc1CNC(=O)CCn1c(=O)[nH]c2ccsc2c1=O | inactive | -12.6% |  | 
81 | Cc1cccc(NC(=S)NC(C)C(c2ccccc2)N2CCN(C)CC2)c1C (stereo unspecified) | inactive | -10.3% |  | 
82 | CCOC(=O)CC1(c2ccccc2)CCOC(C)(C)C1 (stereo unspecified) | inactive | 5.31% |  | 
83 | O=C(Cc1csc(NC(=O)Nc2ccc(Cl)cc2)n1)NC1CCCC1 |  |  | inactive [at 0.0737 µM] | 
84 | CCOc1c([N+](=O)[O-])cc2c(C)c(C(=O)N3CCN(C)CC3)oc2c1OCC | inactive | -1.04% |  | 
85 | O=C(c1cc(C2CC2)nn1-c1ccccc1)N1CCN(S(=O)(=O)c2ccccc2)CC1 | 16.4 µM (active) | -11.8% |  | 
86 | S=C(NCCc1ccccc1)NN=C1CCCCCC1 | inactive | -23.7% |  | 
87 | CCOC(=O)C(N)CSC1CC(=O)N(c2ccc(OCC)cc2)C1=O (stereo unspecified) | inactive | 8.77% |  | 
88 | Cc1cccc(C(=O)NCC(=O)OCc2cc(=O)n3ccsc3n2)c1 | inactive | -4.9% |  | 
89 | CCOc1ccc(S(=O)(=O)NCCc2cn3ccccc3n2)cc1 | inactive | 6.49% |  | 
90 | Cc1ccc(N(C)S(=O)(=O)c2c[nH]c3ccc([N+](=O)[O-])cc23)cc1 | inactive | 2.95% |  | 
91 | COc1ccc(C2=NS(=O)(=O)N(C)C(C(=O)Nc3cc(C)ccc3O)=C2)cc1OC | inactive | 4.03% |  | 
92 | CCCCCN(C(=O)CN1CCC(Cc2ccccc2)CC1)c1c(N)n(CCCC)c(=O)[nH]c1=O | inactive | 27.6% |  | 
93 | Cc1ccc(C(=O)Nc2cc3c(cc2N2CCCCC2)n(C)c(=O)n3C)cc1 | inactive | -8.73% |  | 
94 | O=C(CCN1C(=O)/C(=C\c2cccs2)SC1=S)Nc1nccs1 | inactive | -0.135% |  | 
95 | COc1ccccc1/C=C/C1(C(=O)NC2CCCC2)CC(=O)N1c1ccc(F)cc1 (stereo unspecified) | inactive | -14.3% |  | 
96 | COc1ccc(C(C(=O)NCC2CCCO2)N(Cc2cccs2)C(=O)c2snc(C(N)=O)c2N)cc1OC (stereo unspecified) | inactive | 25.6% |  | 
